The structures appear in SMILES notation. Results filed as inconclusive are left out. Entries that show only a call come without a potency. Activity calls are given as the source filed them. Calls follow the shape of the dose curve; as a rule, active = well fitted inhibition curve with a large enough effect; inconclusive = small, poorly fitted or top-dose-only effect; inactive = no such curve, though single readings can be large or run the other way.
Potency is read from the fitted curve at half-maximal effect.

The target in this test is Cytochrome P450 3A4 (Homo sapiens) (UniProt P08684). Description: qHTS Assay for Inhibitors and Substrates of Cytochrome P450 3A4 (AID 884). Also: nearly all actives have a fitted effect of over 50% in size. Conditions: recombinant CYP3A4, Luciferin-PPXE luminescence; series mostly up to 57.1 µM. The essentials: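 20 nM human CYP3A4 with 25 uM Luciferin-PPXE (at KM) in 200 mM KPO4, preincubated 10 min with compound; NADPH regeneration started a 60 min RT reaction. Luciferin detected by luminescence, normalized to 57 uM ketoconazole as full inhibition.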
Chain of Cytochrome P450 3A4 (Homo sapiens) (P08684 whole entry, looked up): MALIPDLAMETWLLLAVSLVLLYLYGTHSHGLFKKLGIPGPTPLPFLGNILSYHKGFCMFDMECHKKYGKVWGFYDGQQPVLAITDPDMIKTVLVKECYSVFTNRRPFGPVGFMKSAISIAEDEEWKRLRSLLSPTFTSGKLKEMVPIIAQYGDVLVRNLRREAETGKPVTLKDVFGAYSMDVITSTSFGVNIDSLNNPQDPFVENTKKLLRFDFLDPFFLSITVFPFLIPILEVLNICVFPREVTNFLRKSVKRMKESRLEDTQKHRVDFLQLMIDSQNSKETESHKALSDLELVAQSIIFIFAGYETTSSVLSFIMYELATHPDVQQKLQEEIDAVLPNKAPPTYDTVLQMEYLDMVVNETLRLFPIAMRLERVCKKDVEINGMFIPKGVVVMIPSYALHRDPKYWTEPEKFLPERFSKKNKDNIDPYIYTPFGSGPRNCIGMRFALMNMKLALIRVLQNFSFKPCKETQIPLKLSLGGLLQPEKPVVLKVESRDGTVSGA
Background: qHTS replaces the single test concentration by a dilution series.
`CN(C)/C=N/c1cc(=O)n(C)c(=O)n1CC1CC1`: the Potency result is “inactive”.
Regarding `O=C(N[C@@H](Cc1ccccc1)C(=O)O)c1ccccc1`, the Potency entry was “inactive”.
Take `CN1C[C@@H]2C(c3ccc(Cl)nc3)C3(c4cccnc4)CC2(C3)[C@H]1c1ccccc1` (stereo not given in full): the Potency is 7940 nM (active).
On to `COc1cc(/C=C/C(=O)N2CCCCC2=O)cc(OC)c1OC`, for which the Potency result was “inactive”.
Take `NC(=O)NCc1ccccc1`: the Potency result is “inactive”.
For `CC(=O)c1ccsc1B(O)O`, the Potency entry was “inactive”.
To `Cn1c(=O)c(C(=O)COC(=O)c2cc(C(F)(F)F)nc3c(C(F)(F)F)cccc23)c(N)n(Cc2ccccc2)c1=O` belongs “inactive”; to `FC(F)(F)c1ccc(C2[C@H]3CN(CC4CCCCC4)[C@H](c4ccccc4)C34CC2(c2ccccc2)C4)cc1` (stereo not given in full), “inactive”.
`O=C(O)c1ccc(NS(=O)(=O)c2ccsc2C(=O)O)cc1`: the Potency result is “inactive”.
In the case of `O=C(O)/C=C/c1cccc(B(O)O)c1`, the Potency entry was “inactive”.
To `COC(=O)c1cccc(C23CC4(C2)[C@H](CN(Cc2cccnc2)[C@@H]4c2ccccc2)C3c2ccccc2)c1` (stereo not given in full) belongs 1580 nM (active).
To `CCCN1[C@H](C(=O)OC)C[C@@]2(O)[C@@H](O)[C@@H](O)[C@@H](O)C[C@@H]12` belongs “inactive”; to `COC(=O)[C@@H]1C[C@@]2(O)[C@@H](O)[C@@H](O)[C@@H](O)C[C@H]2N1Cc1ccc(-c2ccccc2)cc1`, “inactive”.
On to `COC(=O)[C@@H]1C[C@@]2(O)[C@@H](O)[C@@H](O)[C@@H](O)C[C@H]2N1CC1CC1`, for which the Potency result was “inactive”.
To `CCC1=C(OC(=O)N(CC)CC)N2C(=O)OC(=NCC3CC3)[C@]2(Cc2ccccc2)[C@H]2C1=CC[C@H]1C(=O)N(CC(=O)OC)C(=O)[C@H]12` belongs 2000 nM (active); to `Cc1csc(B(O)O)c1`, “inactive”.
As for `CCC1=C2CC[C@H]3C(=O)N(c4ccccc4)C(=O)[C@H]3[C@H]2[C@@]2(C)C(=O)N(Cc3ccccc3)C(=O)N2C1=O`, the Potency result was “inactive”.
For the compound `N=C(N)c1ccc(N2CCN(C3CCN(CC(=O)O)CC3)CC2)cc1`, the Potency result was “inactive”.
Turning to `COC(=O)[C@@H]1C[C@@]2(O)[C@H](O)[C@H](O)[C@H](O)C[C@H]2N1CC1CCCCC1`, the Potency entry was “inactive”.
For `OB(O)c1cc2ccccc2s1`, the Potency entry was “inactive”.
For `CC1=C(C(=O)OCc2ccccc2)C(C2CC2)NC(=O)N1CCCCCC(=O)O` (stereo not given), the Potency result is “inactive”.
For `N#Cc1ccc(C23CC4(C2)[C@H](CN(Cc2ccc(C(F)(F)F)cc2)[C@@H]4c2ccccc2)C3c2ccc(C(F)(F)F)cc2)cc1` (stereo not given in full), the Potency result was “inactive”.
With `COC(=O)[C@@H]1C[C@@]2(O)[C@H](O)[C@H](O)[C@H](O)C[C@H]2N1Cc1ccc(N2CCOCC2)cc1`, the Potency entry is “inactive”.
For the compound `COC(=O)c1ccc(CN2[C@H](C(=O)OC)C[C@@]3(O)[C@@H](O)[C@@H](O)[C@@H](O)C[C@@H]23)cc1`, the Potency result was “inactive”.
With `O=C(Nc1cc(NC(=O)c2ccccc2)c(C(=O)O)cc1C(=O)O)c1ccccc1`, the Potency result is “inactive”.
Consider `CCC1=C2CC[C@H]3C(=O)N(C)C(=O)[C@H]3[C@H]2[C@@]2(C)C(=O)N(CC3CC3)C(=O)N2C1=O`, for which the Potency entry is “inactive”.
For `COC(=O)[C@@H]1C[C@@]2(O)[C@@H](O)[C@@H](O)[C@@H](O)C[C@H]2N1Cc1ccc(C)s1`, the Potency result was “inactive”.
The result for `COC(=O)[C@@H]1C[C@@]2(O)[C@@H](O)[C@@H](O)[C@@H](O)C[C@H]2N1Cc1ccc(Cl)cc1` reads “inactive”.
On to `COC(=O)[C@@H]1C[C@@]2(O)[C@H](O)[C@H](O)[C@H](O)C[C@H]2N1Cc1ccc(C(C)(C)C)cc1`, for which the Potency result is “inactive”.
In the case of `COC(=O)CC1Oc2cc3oc4c5ccccc5oc(=O)c4c3cc2O1` (stereo not given), the Potency entry was “inactive”.
Regarding `O=C(O)c1ccc(NS(=O)(=O)c2ccsc2C(=O)O)c(O)c1`, the Potency entry is “inactive”.
Consider `OB(O)c1ccc(Br)cc1`, for which the Potency result was “inactive”.
As to `COC(=O)[C@@H]1C[C@@]2(O)[C@H](O)[C@H](O)[C@H](O)C[C@H]2N1C/C=C/c1ccccc1`, the Potency entry is “inactive”.
`Nc1cccc(B(O)O)c1`: the Potency entry is “inactive”.
Consider `N#Cc1ccc(C23CC4(C2)[C@H](CN(Cc2ccc(-c5ccccc5)cc2)[C@@H]4c2ccccc2)C3c2ccc(Cl)nc2)cc1` (stereo not given in full), for which the Potency entry is “inactive”.
With `CC(C)Cn1c(N)c(C(=O)COC(=O)c2cc(-c3ccccc3)nc3ccccc23)c(=O)n(C)c1=O`, the Potency entry is “inactive”.
On to `OB(O)c1cc2ccccc2o1`, for which the Potency result was “inactive”.
Turning to `COC(=O)c1ccc(C23CC4(C2)[C@H](CN(Cc2ccc(C(F)(F)F)cc2)[C@@H]4c2ccccc2)C3c2ccc(Cl)nc2)cc1` (stereo not given in full), the Potency entry was “inactive”.
Consider `CCC1=C2CC[C@H]3C(=O)NC(=O)[C@H]3[C@H]2[C@@]2(C)C(=NCC(=O)OC)OC(=O)N2C1=O`, for which the Potency result is “inactive”.
Take `CCCCCCCCCCCCCCCC(=O)NCCc1ccc(O)c(O)c1`: the Potency entry is “inactive”.

(Values after PubChem BioAssay (NCATS).)
